Laboratory results taken from PubChem BioAssay (NCI).
The panel holds about 83,000 compounds, 20% with a hit somewhere; the sample as a whole holds those more often.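 Activity criterion: percent growth below 10, measured after cells in 96-well plates were exposed to a single compound concentration for 48 hours.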 Unmarked numbers belong to inactive results. The source made the active and inactive calls.

Assays:
Experiment in all cases: NCI-60 one-dose screen, 48 h (100 = growth as untreated, 0 = no growth, -100 = all killed)
A549/ATCC NSCLC = details: 10 µM unless noted
DU-145 prostate = details: 10 µM unless noted
K-562 leukemia = details: 10 µM unless noted
RXF 393 renal = details: 10 µM unless noted
UACC-257 melanoma = details: 10 µM unless noted
HT29 colon = details: 10 µM unless noted
PC-3 prostate = details: 10 µM unless noted
SK-MEL-5 melanoma = details: 10 µM unless noted
UACC-62 melanoma = details: 10 µM unless noted
SK-MEL-2 melanoma = details: 10 µM unless noted
ACHN renal = details: 10 µM unless noted
A498 renal = details: 10 µM unless noted
HL-60(TB) leukemia = details: 10 µM unless noted
MOLT-4 leukemia = details: 10 µM
OVCAR-8 ovarian = details: 10 µM unless noted
OVCAR-5 ovarian = details: 10 µM unless noted
NCI/ADR-RES ovarian = details: 10 µM unless noted
T-47D breast = details: 10 µM unless noted
SNB-75 CNS = details: 10 µM unless noted
HS 578T breast = details: 10 µM unless noted

| SMILES | growth (A549/ATCC NSCLC) [%] | growth (DU-145 prostate) | growth (K-562 leukemia) | growth (RXF 393 renal) | growth (UACC-257 melanoma) [%] | growth (HT29 colon) | growth (PC-3 prostate) | growth (SK-MEL-5 melanoma) | growth (UACC-62 melanoma) | growth (SK-MEL-2 melanoma) | growth (ACHN renal) [%] | growth (A498 renal) | growth (HL-60(TB) leukemia) | growth (MOLT-4 leukemia) | growth (OVCAR-8 ovarian) [%] | growth (OVCAR-5 ovarian) [%] | growth (NCI/ADR-RES ovarian) | growth (T-47D breast) | growth (SNB-75 CNS) | growth (HS 578T breast) |
| --- | --- | --- | --- | --- | --- | --- | --- | --- | --- | --- | --- | --- | --- | --- | --- | --- | --- | --- | --- | --- |
| COc1ccc(C(c2ccc(OC)cc2)C(Cl)(Cl)Cl)cc1 | 94.6 | 107% | 65.7% | 73.4% | 78.8 | 78.3% | 68.7% | 80.2% | 84.7% | 77.4% | 92.1 | 57.3% | 72.5% | 85.8% | 86.7 | 91.9 | 89.6% | 68.4% |  |  |
| C[C@]12CCc3sc(-c4ccc(Cl)cc4)nc3C1=CC[C@@H]1[C@@H]2CC[C@]2(C)C(=O)CC[C@@H]12 | 80.2 | 43.6% | 7.44% (active) | -36.9% (active) | 99 |  | 50% | 62.4% | 51.1% |  | 70.6 | 73.3% | 39% | 8.47% (active) | 80.4 | 98.2 | 81.6% | 66.2% | 58.3% | 44.6% |
| O=C1C=CC(=O)C2C1C1(Cl)C(Cl)=C(Cl)C2(Cl)C1(Cl)Cl (stereo unspecified) | 60.6 | 70.1% | 29.2% | 23.9% | 57.5 | 76.7% | 44.3% | 47.5% | 46.1% | 37% | 50.8 | 36.1% | 9.38% (active) | 59.5% | 74.3 | 78.3 | 47.3% | 28% | 40.3% | 58.2% |
| CC(=O)[O][Hg][c]1ccccc1 |  | -97.9% (active) | -21% (active) | -92% (active) |  | -47.9% (active) | -57.8% (active) | -87.6% (active) | -69% (active) | -52.9% (active) |  | -46.6% (active) | -27.5% (active) | -10.9% (active) |  |  | -39.1% (active) | -42.1% (active) | -65.9% (active) | 16.4% |
| O=C(O)c1cccc(CCl)c1 | 96 | 108% | 101% | 112% | 94.2 | 102% | 102% | 113% | 108% | 103% | 100 | 117% | 93.4% | 93.2% | 96.5 | 102 | 103% | 96.3% | 87.2% |  |
| CC(C)CCC1(CCO)C(=O)NC(=S)NC1=O | 91.9 | 107% | 120% | 120% | 100 | 99.3% | 87.8% | 105% | 97.3% | 101% | 103 | 93.7% | 98.1% | 113% | 101 | 99.5 | 114% | 112% | 99.8% | 114% |
| O=CN1N=C(c2ccc3c(c2)OCO3)CC1c1sc(N(CCCl)CCCl)nc1Cl (stereo unspecified) | 83.9 | 107% | 85.4% | 109% | 84.4 | 97.9% | 88.2% | 101% | 77.5% | 92.9% | 93.4 | 97.7% | 88.6% | 79.3% | 92.9 | 90.1 | 101% | 84.1% | 90.8% | 79.8% |
| O=CN1N=C(c2ccccc2)CC1c1sc(N(CCCl)CCCl)nc1Cl (stereo unspecified) | 88.4 | 111% | 78.1% | 108% | 97.4 | 92.2% | 82.5% | 98.5% | 67.5% | 77.2% | 90.9 | 123% | 94% | 85.6% | 91 | 90.6 | 93.6% | 83% | 72% | 90.2% |
| Nc1cccc(CC(=O)Nc2ccc(S(=O)(=O)F)cc2)c1 | 96.5 | 110% | 144% | 87.3% | 103 | 91.9% | 82.2% | 104% | 90.5% | 125% | 112 |  |  | 117% | 91.2 | 98.5 |  | 92.5% | 71.8% | 99.1% |
| COc1ccc(C2=NN(c3ccccc3)C(c3sc(N(CCCl)CCCl)nc3Cl)C2)cc1 (stereo unspecified) | 85.6 | 106% | 64.1% | 110% | 89.7 | 72.6% | 69.5% | 83.7% | 65.1% | 91.3% | 82.6 | 122% | 99.8% | 67.5% | 87.8 | 90.1 | 95.7% | 69.5% | 74.2% | 80.9% |
| CCOC(=O)c1cnc(SCc2ccc(Cl)c(Cl)c2)nc1N1CC1 | 50 | 66.7% | 21.4% | 66.6% | 79 | 31.2% | 51.2% | 72.6% | 51.1% | 66.2% | 44.1 | 44.3% | 56.8% | 24.5% | 51.6 | 82.9 | 25.2% | 58.6% | 43.1% | 59.3% |
| C[C@]12CC[C@H]3[C@@H](C[C@@H]4N=C(c5ccc(O)cc5)S[C@@]45C[C@H](O)CC[C@]35C)[C@@H]1CC[C@@H]2O | 52.1 | 63.8% | 13.9% | -46.3% (active) | 66.2 | 19.9% | 49.5% | 72% | 28.7% | 44.9% | 46 | 49.4% | 22.7% | -23.2% (active) | 74.2 | 106 | 76.8% | 67.7% | 26.4% | 4.16% (active) |
| Fc1ccc(C2=NN(c3ccccc3)C(c3sc(N(CCCl)CCCl)nc3Cl)C2)cc1 (stereo unspecified) | 86.3 | 109% | 69.8% | 102% | 86.7 | 81.2% | 68.2% | 83.2% | 59.8% | 84.5% | 79.4 | 92.4% | 103% | 65.4% | 87.5 | 91.5 | 92.3% | 61.5% | 68.7% | 74.5% |
| O=C(NCCNC(=O)c1ccc([As](O)O)cc1)c1ccc([As](O)O)cc1 | 109 | 103% | 116% | 105% | 103 | 112% | 94.6% | 95.6% | 99.7% | 103% | 106 | 92% | 105% | 109% | 103 | 114 | 101% | 100% | 87.5% | 91.7% |
| CC(=O)N1N=C(c2ccccc2)CC1c1sc(N(CCCl)CCCl)nc1Cl (stereo unspecified) | 86.3 | 99.5% | 80% | 97.5% | 92.2 | 93.9% | 88.1% | 99.1% | 64.5% | 87.1% | 99.2 | 97.5% | 98% | 86.7% | 95.8 | 98.4 | 99% | 82.3% | 83.1% | 88% |
| CC(C)N=C(NC(C)C)N1CC1 | 101 | 122% | 124% | 122% | 105 | 111% | 112% | 113% | 105% | 112% | 109 | 116% | 104% | 105% | 108 | 106 | 113% | 111% | 95.4% | 107% |
| CN=C(NN)NN | 96.2 | 111% | 113% | 109% | 109 | 106% | 93.3% | 107% | 116% | 109% | 108 | 92.4% | 119% | 102% | 99.3 | 111 |  | 106% | 98% | 102% |
